PAFAH1B3 inh: PAFAH1B3 (human) inhibition; Q15102; recombinant PAFAH1B3, FP-rhodamine probe, fluorescence polarization; inhibition, % at 3.39 µM; 340,000 tested, 0.28% active; AID 492972;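 active = inhibition above the screen-wide average of all tested compounds plus 3 SD, cut at about 25% in these data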
TCR CD3 inh: inhibitors of human TCR-CD3 interaction | TAMRA-labeled TCR probe fluorescence, biochemical | inhibition, % at 9.4 µM | 360,000 tested, 0.37% active | AID 651800; in the data active = inhibition above about 19%;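 also: recombinant mutant TCR 2C K166C tagged with TAMRA read by polarization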
PAFAH1B2 inh: blocks human PAF acetylhydrolase 1b catalytic subunit 2; P68402; recombinant PAFAH1B2, FP-rhodamine activity probe, fluorescence polarization; inhibition, % at 3.39 µM; 340,000 tested, 1.2% active; AID 492953;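 active = inhibition above the mean of all tested compounds plus 3 SD, cut at about 24% in these data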
Target sequence (P68402 whole entry, looked up): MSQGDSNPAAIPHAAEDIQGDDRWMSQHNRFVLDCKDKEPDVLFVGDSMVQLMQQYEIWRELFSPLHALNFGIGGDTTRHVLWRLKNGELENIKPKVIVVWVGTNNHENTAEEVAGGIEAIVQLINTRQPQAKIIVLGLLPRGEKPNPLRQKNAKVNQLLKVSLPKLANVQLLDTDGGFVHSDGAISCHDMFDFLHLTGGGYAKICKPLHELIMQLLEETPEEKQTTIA
PAFAH2 inh: PAFAH2 (human) inhibition. Q99487. recombinant PAFAH2, FP-rhodamine activity probe, fluorescence polarization. inhibition, % at 3.39 µM. 340,000 tested, 0.99% active. AID 492956;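 active = inhibition above the mean over all tested compounds plus 3 SD, cut at about 30% in these data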;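 also: inhibitors block probe labeling of enzyme so polarization drops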
pPAFAH inh: inhibitors of human plasma PAF acetylhydrolase (pPAFAH); recombinant pPAFAH, FP-rhodamine probe fluorescence polarization; inhibition, % at 3.39 µM; 330,000 tested, 1.5% active; AID 463082;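 active = inhibition above the mean inhibition across the screen plus 3 SD, cut at about 25% in these data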;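 also: inhibitors block binding of the rhodamine activity-based probe so polarization drops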
Target sequence (Q13093 whole entry, looked up): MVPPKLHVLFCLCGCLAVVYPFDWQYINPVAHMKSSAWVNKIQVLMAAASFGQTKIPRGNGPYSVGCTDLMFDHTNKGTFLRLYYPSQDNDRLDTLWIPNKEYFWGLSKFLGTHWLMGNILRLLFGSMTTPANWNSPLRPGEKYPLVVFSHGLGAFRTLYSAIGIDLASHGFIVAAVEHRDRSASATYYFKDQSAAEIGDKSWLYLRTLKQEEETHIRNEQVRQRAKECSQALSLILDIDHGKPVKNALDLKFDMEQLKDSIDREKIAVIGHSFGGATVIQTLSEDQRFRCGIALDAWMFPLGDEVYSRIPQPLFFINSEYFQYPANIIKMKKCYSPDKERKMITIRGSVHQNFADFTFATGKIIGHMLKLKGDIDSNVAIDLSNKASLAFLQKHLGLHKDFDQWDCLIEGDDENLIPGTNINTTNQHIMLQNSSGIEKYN
PAFAH2 confirm: confirmation of human PAFAH2 inhibitors; shares compounds with PAFAH2 inh; recombinant PAFAH2, FP-rhodamine activity probe, fluorescence polarization; inhibition, % at 3.39 µM; 2,300 tested, 65% active; AID 493030;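 active = mean inhibition over three repeats above a set limit taken from the earlier primary screen, cut at about 30% in these data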;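 also: inhibitor blocks binding of rhodamine activity probe so polarization falls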
Each line names hits and unclear results; the compound was inactive in the other large screens (follow-up assays come after a bar, where shown). An excerpt weighted towards active compounds, which were near 2.7% of everything screened.

COc1ccc(C2CC3(O)NC(=O)C(C#N)(C3C)C2(C#N)C#N)cc1 (stereo unspecified)	none (no result: PAFAH1B3 inh, PAFAH1B2 inh, PAFAH2 inh)
Cc1cc(C)n(-c2ccc(C(=O)OCC(=O)Nc3cc(S(C)(=O)=O)ccc3Cl)cc2)n1	PAFAH2 inh 36 | PAFAH2 confirm inactive
Cc1c(C(c2cc3c(cc2Br)OCO3)c2c(C)n(C)n(-c3ccccc3)c2=O)c(=O)n(-c2ccccc2)n1C	PAFAH2 inh 81 | PAFAH2 confirm 77
O=C(COC(=O)/C=C/c1ccco1)NC1CCCCC1	PAFAH2 inh 77 | PAFAH2 confirm 82
COC(=O)c1cc(C(=O)c2cc(Br)ccc2O)coc1=N	PAFAH2 inh 31 | PAFAH2 confirm inactive
CCc1ccc(CNc2ccc(O)cc2)cc1	none (no result: TCR CD3 inh)
O=C(Nc1ccccc1N1CCOCC1)C1=NN(c2ccccc2)C(=O)CC1	none (no result: pPAFAH inh)
c1ccc(-c2nc3ccccc3nc2-c2ccc(CN3CCC(c4nc5ccccc5[nH]4)CC3)cc2)cc1	none (no result: PAFAH1B3 inh, PAFAH1B2 inh, PAFAH2 inh, pPAFAH inh)
Cn1c(=O)[nH]c(=O)c2c1nc(NC1CCCCC1)n2Cc1ccccc1	none
CCOC(=O)c1[nH]c2ccccc2c1NC(C)=O	none
O=[N+]([O-])c1cc(N=Nc2ccc3ccccc3c2)ccc1O	none
CC1CCN(C(=O)COC(=O)c2ccc(N3CCCC3=O)cc2)CC1	PAFAH2 inh 37 | PAFAH2 confirm 30
CCn1c(=S)sc2c(=O)n(CC(=O)Nc3cccc(OC)c3)c(C)nc21	none
CCNc1ccc(C(=O)OCC(=O)NC(C)c2ccccc2)cc1[N+](=O)[O-] (stereo unspecified)	PAFAH2 inh 83 | PAFAH2 confirm 73
COc1cc(/C=N/n2c(=S)[nH]nc(C)c2=O)cc([N+](=O)[O-])c1O	none (no result: PAFAH1B3 inh, PAFAH1B2 inh, PAFAH2 inh)
Nc1nnc(CC(=O)N/N=C/c2ccc(-c3ccccc3Cl)o2)s1	PAFAH2 inh 30 | PAFAH2 confirm inactive
Nc1nnc(SCC(=O)c2ccccc2)s1	none
C[C@@H]1CN(c2ccc(N3CCNC[C@H]3C)cc2C#N)CCN1Cc1ccccc1	none (no result: PAFAH1B3 inh, PAFAH1B2 inh, PAFAH2 inh, pPAFAH inh)
CC1CCN(C(=O)COC(=O)c2ccc3c(c2)OCCO3)CC1	PAFAH2 inh 46 | PAFAH2 confirm 30
CSCCC(NC(=O)c1ccco1)C(=O)N1CCN(Cc2ccccc2)CC1 (stereo unspecified)	none
O=C(O)c1cccc(-c2nnn(Cc3ccccc3Cl)n2)c1	PAFAH2 inh 84 | PAFAH2 confirm inactive
O=C(COC(=O)c1ccccc1SCC(=O)N1CCCC1)Nc1ccccc1	PAFAH2 inh 88 | PAFAH2 confirm 80
Cc1cc(C(=O)OCC(=O)Nc2ccccc2F)c(C)o1	PAFAH2 inh 39 | PAFAH2 confirm 32
Cc1ccc(/C=C/C(=O)OCC(=O)NCc2ccccc2)o1	PAFAH2 inh 52 (no result: pPAFAH inh) | PAFAH2 confirm 40
CCOC(=O)C1(C)CCN1C(=O)c1ccccc1C(F)(F)F (stereo unspecified)	none (no result: PAFAH1B3 inh, PAFAH1B2 inh, PAFAH2 inh, pPAFAH inh)
O=C(Oc1c(CN2CCOCC2)cc(Cl)c2cccnc12)c1ccccc1	none
Cc1ccc(NC(=O)COC(=O)C2CC3C=CC2C3)cc1S(=O)(=O)N1CCCCC1 (stereo unspecified)	PAFAH2 inh 60 | PAFAH2 confirm 52
O=C1CCCN1C(=O)CSc1nnnn1-c1ccccc1	PAFAH2 inh 36.7 | PAFAH2 confirm 30.7
Cc1ccc(C(=O)N/C(=C/c2ccco2)C(=O)OCN2C(=O)c3ccccc3C2=O)cc1	none
CSCCC1NC(=O)N(CC(=O)Nc2ccc(-c3ccccc3)cc2)C1=O (stereo unspecified)	none
Cc1nn(-c2ccccc2)c(C)c1NC(=O)COC(=O)c1ccc(NC(=O)CC#N)cc1	PAFAH2 inh 32.8 | PAFAH2 confirm inactive
COc1ccc(S(=O)(=O)N(C)C[C@H]2Oc3ccc(NS(=O)(=O)c4ccccc4)cc3C(=O)N([C@H](C)CO)C[C@@H]2C)cc1	none
Cc1cccc(NC(=O)COC(=O)c2cc(C)oc2C)c1	PAFAH2 inh 75 | PAFAH2 confirm 79
CC(=O)c1ccc(NC(=O)[C@@H]2CCCN2C2=NS(=O)(=O)c3ccccc32)cc1	none
COc1ccccc1CNC(=O)C(=O)NCC1OCCCN1S(=O)(=O)c1ccc(F)cc1C (stereo unspecified)	none
CC1CCCCC1NC(=O)COC(=O)/C=C/c1ccco1 (stereo unspecified)	PAFAH2 inh 84 | PAFAH2 confirm 74
COc1ccc(Cn2cccc(NC(=O)Nc3cccc(OC)c3)c2=O)cc1	none
COc1ccccc1-n1nnnc1SCC(=O)N1CCCC1=O	PAFAH2 inh 51.4 | PAFAH2 confirm 42.1
O=c1oc2ccc(Br)cc2cc1S(=O)(=O)c1ccc(F)cc1	PAFAH2 inh 80 (no result: TCR CD3 inh) | PAFAH2 confirm 63
CCCCN1CC(=O)N2[C@H]3c4cc(Cl)ccc4OC[C@@H]3[C@H](C(=O)OCC)[C@]2(C)C1=O	none
COC(CNC(=O)CN1CCN(Cc2ccc(F)cc2Cl)C1=O)OC	none
O=c1oc(-c2cccc([N+](=O)[O-])c2)nc2ccccc12	PAFAH2 inh 43 | PAFAH2 confirm 48
O=C(Nc1cnccn1)c1ccc(Cl)cc1	none
CCCCN(C(=O)c1ccc(C)c(S(=O)(=O)N2CCOCC2)c1)c1c(N)n(CCCC)c(=O)[nH]c1=O	none
Cc1nc2c3c(sc2c(=O)[nH]1)NC(=O)CC3c1ccccc1Cl (stereo unspecified)	none
COc1ccc(/C=C/C(=O)OCC(=O)Nc2ccc(C)cc2)cc1S(=O)(=O)N1CCOCC1	PAFAH2 inh 71 | PAFAH2 confirm 73
CC(=O)Nc1ccc(C(=O)OCC(=O)Nc2ccccc2F)cc1	PAFAH2 inh 69 | PAFAH2 confirm 70
COc1ccccc1C(=O)NNC(=O)c1cc2ccccc2cc1O	none (no result: PAFAH1B3 inh, PAFAH1B2 inh, PAFAH2 inh, pPAFAH inh)
Cc1cc(NCCc2c[nH]c3ccccc23)ccc1Nc1cccnc1	none (no result: PAFAH1B3 inh, PAFAH1B2 inh, PAFAH2 inh, pPAFAH inh)
Cc1ccc(-c2nc3ccccc3c(=O)o2)cc1	PAFAH2 inh 81 | PAFAH2 confirm 73
CSCc1c(C(=O)OCC(=O)NC2CCCCC2)oc2ccccc12	PAFAH2 inh 57 | PAFAH2 confirm 60
O=S(=O)(Nc1ccc(Cc2ccncc2)cc1)c1ccc(Cl)s1	none
Cc1ccc(NC(=O)NNC(=O)C2CC(c3cccs3)=NO2)cc1 (stereo unspecified)	none
COc1cc(F)ccc1S(=O)(=O)NCc1cccnc1	none
CC(C)=CC(=O)OCC(=O)Nc1ccc(Cl)cc1	PAFAH2 inh 80 | PAFAH2 confirm 78
O=C(COC(=O)/C=C/c1ccc(OC(F)F)cc1)NC1CCCC1	PAFAH2 inh 69.9 | PAFAH2 confirm 74.2
Nc1ccc(C(=O)OCc2nc3c(ccc4ccccc43)[nH]2)cc1	PAFAH2 inh 80 | PAFAH2 confirm 82
CCc1nc(SCc2ccccc2C#N)n[nH]1	none (no result: pPAFAH inh)
CC(C)n1nnnc1C1c2ccccc2C(=O)N1Cc1ccco1 (stereo unspecified)	none (no result: PAFAH1B3 inh, PAFAH1B2 inh, PAFAH2 inh, pPAFAH inh)
O=C(COC(=O)CCCN1C(=O)c2cccc3cccc(c23)C1=O)Nc1ccc(Cl)cc1	PAFAH2 inh 48 | PAFAH2 confirm inactive
COc1cc(NC(=O)[C@H]2O[C@@H](n3ccc(N)nc3=O)[C@H](O)[C@@H]2O)cc(OC)c1OC	none (no result: PAFAH1B3 inh, PAFAH1B2 inh, PAFAH2 inh, pPAFAH inh)
CCCSC1=N/C(=C\c2ccc([N+](=O)[O-])o2)C(=O)S1	PAFAH2 inh 40 (no result: pPAFAH inh) | PAFAH2 confirm inactive

High-throughput results as filed in PubChem BioAssay.
